Screens: PubChem BioAssay, National Center for Advancing Translational Sciences (NCATS)
The list is not random: actives were taken first. Their share in the collection is about 18%.
TDP1 cell CPT: qHTS for Inhibitors of human tyrosyl-DNA phosphodiesterase 1 (TDP1): qHTS in cells in presence of CPT. chicken DT40 Tdp1-/-;hTDP1 cells + 20 nM CPT, ATP luminescence, 48 h. Potency, µM (series often up to 46.2 µM), inactives show at the top dose activity change, negative = growth inhibition, hits mostly inhibitors. 12% of 420,000 active. AID 686979, 2013; further: potency means the concentration at half of the fitted maximal effect; nearly all actives have a fitted effect of over 55% in size
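Cell growth measured by CellTiter-Glo luminescence after a minimum 48 h, 37 C compound exposure with 20 nM CPT in Tdp1-knockout DT40 cells stably expressing hTDP1, seeded 400/well; qHTS titration format.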
Gal4-VP16 FLuc: VP16 counterscreen qHTS for inhibitors of ROR gamma transcriptional activity | Drosophila S2 Gal4-VP16 UAS-luciferase, luminescence, 20 h | Potency, µM (series often up to 53.6 µM), inactives show at the top dose activity, negative = inhibition, actives largely listed as inhibitors | 3.5% of 310,000 active | AID 2546, 2010;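 further: Gal4-VP16 expression switched on by copper sulfate through the metallothionein promoter; potency means the concentration at half of the fitted maximal effect; nearly all actives have a fitted effect of over 50% in size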
DT40 TDP1 no CPT: qHTS for Inhibitors of human tyrosyl-DNA phosphodiesterase 1 (TDP1): qHTS in cells in absence of CPT. DT40 Tdp1-/- hTDP1 cells, no CPT, ATP luminescence, 48 h. Potency, µM (doses to about 46.2 µM), without a hit: top-dose activity change, negative = growth inhibition, most hits filed as inhibitors. 15% of 420,000 active; further: potency means the concentration at half of the fitted maximal effect; nearly all actives have a fitted effect of over 55% in size
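Camptothecin absent (DMSO only). Human TDP1-complemented DT40 knockout cells, 400 cells/well, 37 °C for minimum 48 hr; ATP measured via CellTiter-Glo, 30 min dark incubation, luminescence.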
IL-1B inflam inh: qHTS for Inhibitors of Inflammasome Signaling: IL-1-beta AlphaLISA Primary Screen; THP-1 LPS/ATP IL-1B secretion, AlphaLISA, 16 h; hits give low values; activity change, % at 57.5 µM; 4.7% of 360,000 active; AID 743279, 2014; in the data active means activity change below about -50%; inconclusive means mostly about -30% to -49%
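Secreted IL-1B measured by AlphaLISA bead assay after 16 h compound exposure of THP-1 cells; compounds (final up to 57.5 uM) added 1 h before LPS (250 ng/mL) and ATP (1.25 mM) stimulation; lower signal means less secretion.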
RORg inh: qHTS for inhibitors of ROR gamma transcriptional activity | Drosophila S2 Gal4-RORgamma UAS-luciferase reporter, 20 h | Potency, µM (top dose mostly 53.6 µM), for the others: top-dose activity change, negative = inhibition, usual class: inhibitors | 5.4% of 310,000 active | AID 2551, 2010; further: potency means the concentration at half of the fitted maximal effect; nearly all actives have a fitted effect of over 60% in size
Target sequence (P51450 whole entry, looked up, the tested form may be a part): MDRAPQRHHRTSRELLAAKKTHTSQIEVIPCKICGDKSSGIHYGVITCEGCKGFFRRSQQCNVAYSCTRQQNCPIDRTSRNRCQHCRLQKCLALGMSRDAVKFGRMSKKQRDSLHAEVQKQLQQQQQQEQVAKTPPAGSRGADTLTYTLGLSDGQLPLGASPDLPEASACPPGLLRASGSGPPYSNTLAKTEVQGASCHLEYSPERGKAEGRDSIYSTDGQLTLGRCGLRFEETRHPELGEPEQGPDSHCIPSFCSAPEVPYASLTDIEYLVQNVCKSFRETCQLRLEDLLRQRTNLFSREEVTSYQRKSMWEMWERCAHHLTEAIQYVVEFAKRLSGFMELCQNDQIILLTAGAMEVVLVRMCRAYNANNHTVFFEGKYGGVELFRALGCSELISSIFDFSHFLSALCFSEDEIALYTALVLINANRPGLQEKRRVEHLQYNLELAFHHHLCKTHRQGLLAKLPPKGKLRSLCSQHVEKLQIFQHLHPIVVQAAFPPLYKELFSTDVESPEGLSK
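Read-out: Photinus luciferase luminescence; inhibitors lower reporter signal. Insect Schneider cells with Gal4-ROR gamma fusion under metallothionein promoter, UAS reporter; 700 uM final copper sulfate induction, 20 hr, ambient temperature.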
LDHA inh: qHTS assay for inhibitors of human lactate dehydrogenase; L-lactate dehydrogenase A chain (Homo sapiens), P00338; purified LDHA, NADH/diaphorase-resazurin fluorescence; hits give low values; activity change, % (values are at about 110 or 230 µM); 0.15% of 480,000 active; AID 1347041, 2019; in the data active means activity change below about -30%; inconclusive means mostly about -25% to -30%;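 further: plate controls were DMSO wells for no effect and wells without enzyme for full effect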
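Human LDH5 at 2 nM final in Tris HCl pH 7.4 with 0.06 mM NADH and 0.2 mM pyruvate, reacted 5 minutes at room temperature. Remaining NADH coupled via diaphorase/resazurin; resorufin fluorescence read at 0 and 20 minutes, normalized to enzyme-free and DMSO wells.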
* hit, by the source's call; ? = inconclusive; / = no result shown; [ ] = remark or other dose. Unless noted, the call rests on the fitted dose curve; in most records, active means well fitted curve in the direction sought with a large enough effect; inconclusive means small, poorly fitted or top-dose-only effect, or another doubt; inactive means no such curve, though single readings can be large; an effect the other way counts as inactive or inconclusive. Unless noted, on the % scale 0 is the no-effect control and ±100 the full control effect.

SMILES	TDP1 cell CPT	Gal4-VP16 FLuc	DT40 TDP1 no CPT	IL-1B inflam inh	RORg inh	LDHA inh
C[C@H]1COC(=O)[C@@H](CC(=O)OC(C)(C)C)C/C=C\C[C@@H](CC(=O)N[C@H](CO)Cc2ccccc2)C(=O)N1	?	/	?	2	/	-2
CCOC(=O)c1ccc(NCc2c(Cl)cccc2Cl)cc1	/	/	/	/	/	11
O=C(NC1CCCCCC1)C(=O)N1CCN(C(=O)c2cc3ccccc3[nH]2)CC1	/	/	/	/	/	7
CCOc1ccc(NC(=O)NC(C)c2c(-n3cccc3)sc3c2CCN(CC)C3)cc1 (stereo unspecified)	21µM*	/	18µM*	/	/	0
COC(=O)c1nn(-c2ccccc2)nc1-c1nn(-c2ccccc2)nc1C(=O)OC	?	-4%	16µM*	-8	10%	0
Cc1ccc(-c2nnc(Nc3cccc(Cl)c3)c3ccccc23)cc1S(=O)(=O)N1CCN(C)CC1	12µM*	/	21µM*	/	/	-2
Cc1cccc(OCCCCn2c(C3CC(=O)N(c4ccc(C)cc4C)C3)nc3ccccc32)c1 (stereo unspecified)	?	/	?	/	/	-1
COC(=O)c1c(Oc2ccc(C(C)=O)cc2)nnc(-c2ccccc2)c1-c1ccccc1	18µM*	/	?	/	/	-4
O=C(NCCc1ccccc1)c1ccc(-c2ccccc2C(F)(F)F)o1	9.2µM*	7%	?	-59*	16%	0
C[C@H]1[C@@H](O)[C@@H](C)\C=C/C=C\C=C/C=C\C=C/C=C\C=C/[C@@H](O[C@H]2O[C@@H](C)[C@@H](O)[C@@H](N)[C@@H]2O)C[C@@H]2O[C@](O)(C[C@@H](O)C[C@@H](O)[C@@H](O)CC[C@@H](O)C[C@@H](O)CC(=O)O[C@H]1C)C[C@@H](O)[C@H]2C(=O)O (stereo in doubt)	/	-9%[17 µM]	/	/	23%[16.9 µM]	/
O=c1[nH]cc(N=Cc2cc(Cl)cc(Cl)c2O)c(=O)[nH]1	14%	13µM*	-20%	-4	11µM*	4
Cc1ccc(Nc2c(-c3cccs3)nc3nc(C)cc(C)n23)cc1	23µM*	/	?	/	/	2
O=C(Nc1ccc2nn(-c3ccccc3)nc2c1)c1ccc2c(c1)OCO2	16µM*	?	21µM*	-12	?	0
CC(C)(C)C(=O)N1CCN(c2ccc([N+](=O)[O-])cc2-n2cccc2)CC1	?	5%	21µM*	-5	?	-9
CC(C)c1ccc(/C=C2\SC(=S)N(CCC(=O)NCCCn3ccnc3)C2=O)cc1	?	?	?	-11	-33%	-1
CCc1ccc(NC(=O)CSCc2nc(N)nc(Nc3ccccc3CC)n2)cc1	15µM*	-1%	?	?	-20%	-6
COc1ccccc1NC(=O)CSCc1cc(=O)c2ccccc2[nH]1	/	/	/	/	/	-17
CCOC(=O)N1CCN(c2ncnc3c2[nH]c2ccc(OC)cc23)CC1	?	-16%	23µM*	0	0%	-1
Cc1ccc(-c2nnc(Nc3ccccc3)c3ccccc23)cc1S(=O)(=O)N1CCN(C)CC1	?	/	?	/	/	-10
CCn1nc(C)c2c(-c3ccccc3)cc(=O)n(C(C)C(=O)NCc3ccc(C)cc3)c21 (stereo unspecified)	18µM*	/	?	/	/	-2
COc1cccc(OCc2cc(/C=N/NC(=O)c3ccn[nH]3)ccc2OC)c1	?	0%	26µM*	34	23%	-6
CCN(CC)CCN(C(=O)c1ccc2ccccc2c1)c1nc2ccc(F)cc2s1	-27%	3%	-4%	17	-10%	3
CC(C)COc1ccc(/C=C(/C#N)c2nc3ccccc3[nH]2)cc1	/	/	/	/	/	3
O=C(CCl)N1c2ccccc2CCc2ccccc21	/	?	/	/	11µM*	/
